Test results: PubChem BioAssay (NCI)
This is part of a sample that, as a whole, favours compounds with a hit. Of some 79,000 tested, about 15% had one in any assay. Activity calls are given as the source filed them. Cut-off read from the data, not from the text of the source: active = growth inhibition above about 70%; inactive = the rest.

How the values were obtained:
[1] = NCI Yeast Anticancer Drug Screen. Data for the rad52 strain (AID 147);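 note: 0% = growth of vehicle-treated control cultures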; settings: S. cerevisiae rad52 mutant growth inhibition, hits give high values
In short: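 Vehicle-treated cultures served as the reference for growth inhibition of compound-exposed yeast bearing a DNA repair mutation.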

[2] = NCI Yeast Anticancer Drug Screen. Data for the rad50EPP+ strain (AID 151);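 note: 0% = growth of vehicle-treated control cultures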; settings: S. cerevisiae rad50 mutant strain, hits give high values
In short: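 In this screen, rad50EPP+ yeast were exposed to compounds. Growth inhibition was scored against vehicle-treated controls.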

[3] = NCI Yeast Anticancer Drug Screen. Data for the mgt1 strain (AID 153); settings: S. cerevisiae mgt1 mutant growth inhibition, hits give high values
In short: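 mgt1 strain exposed; growth vs vehicle control recorded as inhibition.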

[4] = NCI Yeast Anticancer Drug Screen. Data for the rad50 strain (AID 155);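 note: 0% = growth of vehicle-only cultures of the same strain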; settings: S. cerevisiae rad50 strain growth inhibition, hits give high values
In short: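 DNA repair mutant yeast, compound exposure, growth read-out; inhibition is taken relative to vehicle.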

[5] = NCI Yeast Anticancer Drug Screen. Data for the mec2-1 strain (AID 157); settings: S. cerevisiae mec2-1 strain, hits give high values
In short: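 Vehicle-treated cultures served as reference for growth inhibition of compound-exposed mec2-1 yeast.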

[6] = NCI Yeast Anticancer Drug Screen. Data for the rad14 strain (AID 159);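 note: 0% = growth of vehicle-treated control cultures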; settings: S. cerevisiae rad14 strain growth inhibition, hits give high values
In short: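 DNA repair-defective yeast, compound-exposed; % growth inhibition derived by comparison with vehicle-treated controls.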

[7] = NCI Yeast Anticancer Drug Screen. Data for the sgs1 mgt1 strain (AID 161);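 note: 0% = growth of cultures given vehicle only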; settings: S. cerevisiae sgs1 mgt1 strain, hits give high values
In short: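 Test agents were incubated with a DNA-repair-mutant yeast strain. Growth was then read and compared against vehicle-treated controls.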

[8] = NCI Yeast Anticancer Drug Screen. Data for the CLN2oe strain (AID 163);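 note: 0% = growth of vehicle-only control cultures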; settings: S. cerevisiae CLN2oe strain, hits give high values
In short: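 Inhibition relative to vehicle-treated yeast is reported. Cells: strain with genetic alteration in cell-cycle control, grown with compound.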

[9] = NCI Yeast Anticancer Drug Screen. Data for the cln2 rad14 strain (AID 165);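 note: 0% = growth equal to vehicle treated cultures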; settings: S. cerevisiae cln2 rad14 strain, hits give high values
In short: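 Each compound was tested on cln2 rad14 yeast. Inhibition of growth was calculated against vehicle-exposed controls.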

[10] = NCI Yeast Anticancer Drug Screen. Data for the bub3 strain (AID 167); settings: S. cerevisiae bub3 mutant strain, hits give high values
In short: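 In this screen, a yeast mutant lacking normal mitotic checkpoint function is challenged with compound. Relative growth versus vehicle gives the inhibition value.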

[11] = NCI Yeast Anticancer Drug Screen. Data for the wt2 strain (AID 169);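 note: 0% = growth of vehicle-treated yeast cultures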; settings: S. cerevisiae wt2 strain growth inhibition, hits give high values
In short: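 Inhibition of yeast growth was determined after compound treatment, normalised to controls receiving only vehicle.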

[12] = NCI Yeast Anticancer Drug Screen. Data for the mlh1 strain (AID 171);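 note: 0% = growth of vehicle-treated control cultures of the same strain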; settings: S. cerevisiae mlh1 strain growth inhibition, hits give high values
In short: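 Vehicle-normalised growth inhibition of a repair- or checkpoint-altered yeast strain following compound treatment.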

[13] = NCI Yeast Anticancer Drug Screen. Data for the sgs1 strain (AID 173);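 note: 0% = growth of vehicle-only control cultures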; settings: S. cerevisiae sgs1 mutant, hits give high values
In short: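 Screen format: yeast with repair or checkpoint alterations, compound exposure, growth read relative to vehicle.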

[14] = NCI Yeast Anticancer Drug Screen. Data for the mlh1 rad18 strain (AID 175); settings: S. cerevisiae mlh1 rad18 strain growth inhibition; at 50.0 µM; hits give high values
In short: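 Vehicle-treated cultures served as the reference for growth inhibition in a yeast strain carrying DNA damage repair alterations exposed to each compound.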

[15] = at 5.0 µM (retest, dose inferred, filed as 0.5)
[16] = at 50.0 µM (retest, dose inferred, filed as 5.0)

Measured: growth inhibition

COc1cc(NCc2ccc3nc(N)nc(N)c3c2C)cc(OC)c1OC
active: [4]; at 100.0 µM 78% | [5]; at 33.0 µM 82% | [5]; at 100.0 µM 95% | [13]; at 100.0 µM 75%
inactive: [1]; at 1.2 µM 1% | [1]; at 3.7 µM 5% | [1]; at 11.0 µM 17% | [1]; at 33.0 µM 37% | [1]; at 100.0 µM 68% | [2]; at 1.2 µM -5% | [2]; at 3.7 µM -4% | [2]; at 11.0 µM -4% | [2]; at 33.0 µM 6% | [2]; at 100.0 µM 27% | [3]; at 1.2 µM -3% | [3]; at 3.7 µM -6% | [3]; at 11.0 µM -7% | [3]; at 33.0 µM -7% | [3]; at 100.0 µM 37% | [4]; at 1.2 µM -3% | [4]; at 3.7 µM -3% | [4]; at 11.0 µM 7% | [4]; at 33.0 µM 28% | [4]; at 50.0 µM -7.65% | [5]; at 1.2 µM -4% | [5]; at 3.7 µM 8% | [5]; at 11.0 µM 39% | [5]; at 50.0 µM 54.6% | [6]; at 1.2 µM -2% | [6]; at 3.7 µM -6% | [6]; at 11.0 µM -8% | [6]; at 33.0 µM -5% | [6]; at 100.0 µM 43% | [7]; at 50.0 µM 0.6% | [8]; at 1.2 µM -8% | [8]; at 3.7 µM -18% | [8]; at 11.0 µM -17% | [8]; at 33.0 µM -16% | [8]; at 100.0 µM 30% | [9]; at 50.0 µM -1.2% | [10]; at 1.2 µM -13% | [10]; at 3.7 µM -15% | [10]; at 11.0 µM -15% | [10]; at 33.0 µM -24% | [10]; at 50.0 µM -46.8% | [10]; at 100.0 µM 43% | [11]; at 1.2 µM -4% | [11]; at 3.7 µM -5% | [11]; at 11.0 µM -7% | [11]; at 33.0 µM -2% | [11]; at 100.0 µM 46% | [12]; at 1.2 µM -4% | [12]; at 3.7 µM -6% | [12]; at 11.0 µM -5% | [12]; at 33.0 µM 5% | [12]; at 100.0 µM 56% | [13]; at 1.2 µM -2% | [13]; at 3.7 µM -2% | [13]; at 11.0 µM 5% | [13]; at 33.0 µM 22% | [14] -74.6%

NP1(Oc2ccc(F)cc2)=NP(N)(Oc2ccc(F)cc2)=NP(Oc2ccc(F)cc2)(Oc2ccc(F)cc2)=N1 (stereo unspecified)
inactive: [1]; at 1.2 µM -1% | [1]; at 3.7 µM 7% | [2]; at 1.2 µM -6% | [2]; at 3.7 µM -2% | [2]; at 11.0 µM 2% | [2]; at 33.0 µM 4% | [2]; at 100.0 µM 1% | [4]; at 1.2 µM 4% | [4]; at 3.7 µM 5% | [4]; [15] 21% | [4]; [16] 64% | [5]; at 1.2 µM 1% | [5]; at 3.7 µM 3% | [5]; [15] 12% | [5]; at 11.0 µM 26% | [5]; at 33.0 µM 28% | [5]; [16] 19% | [6]; at 1.2 µM -2% | [6]; at 3.7 µM 1% | [6]; at 11.0 µM 6% | [6]; at 33.0 µM 15% | [7]; [15] 1% | [7]; [16] 28% | [8]; at 1.2 µM 0% | [8]; at 3.7 µM -3% | [8]; at 11.0 µM 17% | [8]; at 33.0 µM 53% | [9]; [15] 5% | [9]; [16] 54% | [10]; at 1.2 µM 1% | [10]; at 3.7 µM -1% | [10]; [15] 8% | [10]; at 11.0 µM 53% | [10]; at 33.0 µM 23% | [10]; [16] 35% | [11]; at 1.2 µM 0% | [11]; at 3.7 µM 7% | [11]; at 11.0 µM -1% | [11]; at 33.0 µM 22% | [11]; at 100.0 µM 50% | [12]; at 1.2 µM 0% | [12]; at 3.7 µM -2% | [12]; at 11.0 µM 1% | [12]; at 33.0 µM 15%
active: [1]; at 11.0 µM 74% | [1]; at 33.0 µM 71% | [1]; at 100.0 µM 96% | [4]; at 11.0 µM 95% | [4]; at 33.0 µM 96% | [4]; at 50.0 µM 94.8% | [4]; at 100.0 µM 96% | [5]; at 50.0 µM 84.7% | [5]; at 100.0 µM 94% | [6]; at 100.0 µM 88% | [7]; at 50.0 µM 97.9% | [8]; at 100.0 µM 94% | [9]; at 50.0 µM 97% | [10]; at 50.0 µM 87.5% | [10]; at 100.0 µM 96% | [12]; at 100.0 µM 84%
